From ChEMBL document CHEMBL1201862, “PubChem BioAssay data set” (2004)
About 2,100 (0.53%) of roughly 400,000 compounds were called active. Inconclusive results (about 14%) are left out. How the calls were made is not given here. The full list was thinned out, with actives kept by preference.

These compounds were tested against Ataxin-2 (Homo sapiens) (UniProt Q99700) (assay: qHTS for Inhibitors of ATXN expression.).
Type: functional

Sequence of Ataxin-2 (Homo sapiens) (Q99700 whole entry): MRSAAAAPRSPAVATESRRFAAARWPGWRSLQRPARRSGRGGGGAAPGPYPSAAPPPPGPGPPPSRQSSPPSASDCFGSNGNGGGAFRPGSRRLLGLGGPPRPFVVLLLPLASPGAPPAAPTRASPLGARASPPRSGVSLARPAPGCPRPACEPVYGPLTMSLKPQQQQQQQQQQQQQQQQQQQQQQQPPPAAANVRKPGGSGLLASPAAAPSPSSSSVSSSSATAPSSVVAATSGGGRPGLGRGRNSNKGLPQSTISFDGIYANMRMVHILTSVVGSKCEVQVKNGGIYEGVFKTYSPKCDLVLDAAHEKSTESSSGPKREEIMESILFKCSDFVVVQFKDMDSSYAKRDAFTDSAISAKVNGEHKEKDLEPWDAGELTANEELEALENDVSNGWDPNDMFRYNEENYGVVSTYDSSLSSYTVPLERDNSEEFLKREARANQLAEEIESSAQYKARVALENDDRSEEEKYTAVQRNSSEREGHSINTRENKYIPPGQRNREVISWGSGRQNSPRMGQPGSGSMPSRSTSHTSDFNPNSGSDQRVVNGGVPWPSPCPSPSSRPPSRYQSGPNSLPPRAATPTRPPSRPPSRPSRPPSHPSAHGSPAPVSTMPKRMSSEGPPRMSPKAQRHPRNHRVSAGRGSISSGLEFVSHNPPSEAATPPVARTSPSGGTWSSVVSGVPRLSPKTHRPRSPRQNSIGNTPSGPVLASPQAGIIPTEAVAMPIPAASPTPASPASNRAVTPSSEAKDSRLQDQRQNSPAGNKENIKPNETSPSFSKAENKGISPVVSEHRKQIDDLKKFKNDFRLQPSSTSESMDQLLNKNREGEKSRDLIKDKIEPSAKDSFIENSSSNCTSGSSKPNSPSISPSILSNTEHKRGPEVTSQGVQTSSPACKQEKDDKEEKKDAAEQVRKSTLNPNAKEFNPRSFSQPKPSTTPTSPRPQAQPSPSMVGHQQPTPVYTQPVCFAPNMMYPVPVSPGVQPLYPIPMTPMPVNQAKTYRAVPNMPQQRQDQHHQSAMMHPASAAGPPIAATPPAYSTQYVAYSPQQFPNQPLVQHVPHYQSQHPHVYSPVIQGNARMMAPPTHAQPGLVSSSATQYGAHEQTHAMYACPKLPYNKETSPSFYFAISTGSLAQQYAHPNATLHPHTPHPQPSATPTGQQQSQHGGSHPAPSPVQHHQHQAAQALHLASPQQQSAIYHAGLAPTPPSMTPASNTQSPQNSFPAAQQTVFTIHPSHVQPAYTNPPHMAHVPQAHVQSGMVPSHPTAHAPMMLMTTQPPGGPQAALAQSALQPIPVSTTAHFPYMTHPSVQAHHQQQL

Structure (SMILES)	Potency
COc1ccccc1/C=[N+](\[O-])C1SC(=S)N(C)C1(C)C (centres undefined)	inactive
NC(=S)c1cc2cc(Cl)ccc2oc1=O	inactive
CCCCN(CCCC)S(=O)(=O)c1ccc(C(=O)Nc2sc3c(c2C(N)=O)CCN(CC)C3)cc1	inactive
CC(=O)c1ccc(N2CCN(C(=O)c3ccc(Cn4c(=S)[nH]c5ccc(N6CCOCC6)cc5c4=O)cc3)CC2)cc1	inactive
COc1cc(CNC2CCCC2)cc(Cl)c1OCc1ccccc1F	28.2 µM (active)
COc1ccc(C(=O)Nc2ccc(S(=O)(=O)Nc3nccc(C)n3)cc2)cc1[N+](=O)[O-]	inactive
O=C(CCN1Cc2ccccc2C1)c1ccc2c(c1)OCCO2	25.1 µM (active)
CN(CCCC(=O)N1CCN(c2ncccn2)CC1)S(=O)(=O)c1ccc(F)cc1	inactive
CCOc1ncccc1C(=O)N(CC)CC(=O)NCc1ccc(Cl)cc1	inactive
CCc1nnc(NS(=O)(=O)c2ccc(N/C=C/C(=O)c3ccc(C)cc3)cc2)s1	inactive
O=C1c2ccccc2S(=O)(=O)c2cc(N3CCC4(CC3)OCCO4)ccc21	inactive
COC(=O)C1=C(C)N(Cc2ccccc2)C(NCc2ccccc2)=N[C@H]1c1cccc(C(F)(F)F)c1	35.5 µM (active)
COc1ccccc1C1c2c(-c3ccc(Cl)cc3)n[nH]c2C(=O)N1c1ccc(C)cc1 (centres undefined)	39.8 µM (active)
Cc1cccn2c(=O)c3cc(C#N)/c(=N\C(=O)c4cccs4)n(CCCOC(C)C)c3nc12	inactive
Cc1c(C)n(Cc2ccccc2)c2ccc(C(=O)O)cc12	inactive
COc1ccc(-n2nc3c(N4CCCC(C(=O)NCc5ccc(C)cc5)C4)nnc(C)c3c2C)cc1 (centres undefined)	17.8 µM (active)
O=C(NN=C1CCCC1)NC1CCCCC1	inactive
CCOC(=O)c1cc2c(=O)n3cccc(C)c3nc2n(CCOC)/c1=N\C(C)=O	inactive
O=C(CCCNC1=NS(=O)(=O)c2ccccc21)Nc1ccc(Cl)cc1	inactive
NS(=O)(=O)c1cccc(NC(=O)CSc2n[nH]c(-c3cccs3)n2)c1	inactive
O=C(O)c1ccc(-c2ccc(/C=C3\NC(=O)N(Cc4ccc(Cl)cc4)C3=O)o2)cc1Cl	inactive
Oc1c(Cl)cc(Cl)cc1C1=NNC(c2ccc(Cl)cc2)C1 (centres undefined)	inactive
Cc1cc(C)nc(-n2nc(C)c3c2NC(=O)CC3c2ccccc2OC(C)C)n1 (centres undefined)	25.1 µM (active)
CN(C)CCN/C=C1/C(=O)N(Cc2ccc3c(c2)OCO3)C(=O)c2ccccc21	inactive
CCN(CC)CCN(C(=O)CCS(=O)(=O)c1ccccc1)c1nc2c(C)cc(C)cc2s1	44.7 µM (active)
NC(COCc1ccccc1)c1csc(NC(=O)Nc2cccc(Cl)c2)n1 (centres undefined)	25.1 µM (active)
CCOC(=O)N1CCN(S(=O)(=O)c2c(C)nc3scc(C)n3c2=O)CC1	inactive
Cc1nonc1CC(=O)N1CCCC(C(=O)c2ccc(Cl)cc2)C1 (centres undefined)	inactive
CC(C)C1Cc2c(sc3ncnc(NN)c23)CO1 (centres undefined)	inactive
